Pf Dd2 growth = Plasmodium falciparum Dd2 growth inhibition; P. falciparum Dd2 growth, SYBR Green, 72 h; actives 4.3% (n = 120,000); Potency, µM (series often up to 28.9 µM), for the others: at the top dose activity, negative = inhibition, actives largely listed as inhibitors; active means well fitted inhibition curve with a large enough effect;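 further: plate controls were DMSO vehicle for no effect and reference drug for full effect; nearly all actives have a fitted effect of over 65% in size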
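Infected erythrocytes (Dd2, 0.3% parasitemia, 2.5% hematocrit final) are added to compound in RPMI-1640/Albumax II medium, grown 72 h at 37C in low oxygen, then lysed with saponin/Triton-X containing SYBR Green and read by fluorescence.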
Active calls of the source: *; i = inactive; ! = not active in a repeat; [ ] = dose if it differs, or a comment. This excerpt belongs to a sample that is enriched for hits. Potency means the concentration at half of the fitted maximal effect.

SMILES | Pf Dd2 growth
COc1ccc(C(=O)N2CCC3(CC2)OCC(C(=O)NCC(C)C)N3C(=O)c2ccc(C)cc2)cc1 (stereo not drawn) | i
CC1=C(C(=O)Nc2ccc(C)cc2)C(c2ccc(Cl)cc2)n2nnnc2N1 (stereo not drawn) | -27%
CCN(CCOc1ccc(F)cc1)C(=O)c1cnc(NC(C)C)nc1 | -8%
Cc1ccsc1C(=O)N1CCc2c(nc3cc[nH]n3c2=O)C1 | 31%
Cn1c(CCNC(=O)CC2CCOC3(CCN(S(C)(=O)=O)CC3)C2)nc2ccccc21 (stereo not drawn) | -4%
OCC1(Cc2ccccc2Cl)CCN(Cc2cc3ccccc3o2)CC1 | 8.9µM*
Cc1nnsc1C(=O)N[C@H]1CCN(C(=O)CSCC(=O)O)[C@H](C(=O)N[C@H](Cc2ccccc2)C(N)=O)C1 | 9%
CCCNC(=O)N(C1CCOCC1)C1CCN(C(=O)CCc2ccc(OC)cc2)CC1 | i
CCOC(=O)N1CCC(NC2CC(=O)N(CCc3ccc(OC)cc3)C2)CC1 (stereo not drawn) | i
COC[C@H]1C[C@@H](NCc2nccn2C)[C@H](O)[C@@H]1O | -6%[44.1 µM]
CCN(CC)S(=O)(=O)c1ccc(C(=O)NCCSc2c(-c3ccccc3)[nH]c3ccccc23)cc1 | 11µM*
CCC1CN(CCNC(=O)Cc2c(F)cc(F)cc2F)Cc2cc(OC)ccc2O1 (stereo not drawn) | -19%
Cc1ccc(CNC(=O)c2ccc3c(c2)c(C)c(C)n3Cc2ccc(Cl)cc2)o1 | 10µM*
CCOC(=O)C1=CN(CC(=O)Nc2cccc(C)c2)S(=O)(=O)N=C1C | 11%
COc1ccccc1CNc1nc2ccccc2c2nc(-c3cccnc3)nn12 | -24%
Cc1cccc(-c2ccc3c(c2)C(=O)N2CC[C@H](NS(=O)(=O)c4cccs4)[C@H]2C(=O)N3)c1C | 10µM*
Cc1ccc(C2NC(=O)N(CC(=O)Nc3ccc(C(C)C)cc3)C3=C2C(=O)OC3)cc1 (stereo not drawn) | -20%
Cc1noc(C)c1C(=O)N1Cc2ccccc2CC2(CCN(CC3CCNCC3)CC2)C1 | 17%
CC(=O)N1CC[C@H](c2nnc(-c3cccnc3)o2)C1 | 12%[44.1 µM]
O=C(CCc1cc2n(n1)CCCN(C(=O)CCc1ccsc1)C2)NC1CC1 | -23%
NC1CCCN(Cc2ccccc2F)C1 (stereo not drawn) | -20%
Cc1cnn(CCC(=O)N[C@@H]2CN(Cc3cccnc3)C[C@H]2CN(C)C)c1 | i
CSc1ccc(NC(=O)N2CCC(N(CCC(C)C)C3CCOCC3)CC2)cc1 | i
CC1CCN(CC2CCCN(C(=O)COc3ccc(F)cc3)CC2)CC1 (stereo not drawn) | -30%
NC(=O)[C@@H]1CCCN1CC[C@H]1CN(C(=O)COc2ccccc2)CC[C@H]1CC(=O)O | -5%[44.1 µM]
SMILES | Pf Dd2 growth
N#Cc1ccc(CN2CCC(c3nc4ccncc4[nH]3)C2)cc1 (stereo not drawn) | 10µM*!
O=C(c1cccc(Cl)c1)N1CCC2(CC1)N=C(c1cccc(Br)c1)NO2 | 16%
O=C(Nc1ccc2c(N3CCCC3)ncnc2c1)c1ccccc1Br | 13µM*
COc1ccc(-c2nc(C3CC3)nc3c2CN(C(=O)c2ccccc2F)CC3)cc1 | -11%
COCCN1C(=O)c2ccccc2C(C(=O)Nc2cccc(C)n2)C12CCCCC2 (stereo not drawn) | i
Cc1cnc(C(=O)N2CCC(c3noc(-c4cccnc4)n3)C2)cn1 (stereo not drawn) | i[5.79 µM]
O=C(c1ccc2c(c1)N(Cc1cccc(Cl)c1)C(=O)c1ccccc1S2(=O)=O)N1CCCC1 | -11%
COc1ccc(-c2cn(C)c(=O)n3cc(COc4ccccc4)nc23)c(C(F)(F)F)c1 | i
CC(C)N1C(=O)C2(CCCCC2)C1C(=O)NCc1cc(F)cc(F)c1 (stereo not drawn) | -19%
COc1ccc(OCC(=O)N2CCN(C(=O)c3ccc(OC)c(OC)c3)CC2)cc1 | 14%
O=C(c1ccc(C(F)(F)F)cc1)N1CCN2C(=O)N(C3CCOCC3)C[C@H]2C1 | 1%[44.1 µM]
COc1cc(-c2noc(-c3ncn4c3COC(c3ccc(F)cc3)C4)n2)cc(OC)c1OC (stereo not drawn) | 11µM*
Cc1ccccc1-c1cnc2n[nH]c(-c3ccccc3)c2n1 | i
COc1ccc2c(c1)CCc1sc(NC(=O)c3cccc(Br)c3)nc1-2 | -16%
NC(=O)c1ccccc1OCC(=O)N1CC(CNc2ccccc2)C2(C1)CN(c1ccccc1)C2 (stereo not drawn) | -15%
O=c1[nH]c(C2CCCN(Cc3cccc(-c4cccs4)c3)C2)nc2ccc(F)cc12 (stereo not drawn) | 8.9µM*!
Cn1nccc1CN1CCCC2(CNc3ccccc3[S+](=O)([O-])N2)C1 (stereo not drawn) | -3%
O=C(c1ccc(C(F)(F)F)cc1)N1CCCC2(CC(c3cccnc3)=NO2)C1 (stereo not drawn) | 5%
Cc1oc2c(c1C(=O)N1CCN(C3CCCC3)CC1)CN(Cc1cccc(F)c1)CC2 | 8.9µM*
COc1ccc(Cn2c(=O)c3ccnn3c3ccc(C(=O)NCc4cccnc4)cc32)cc1 | -35%
CC(C)CN1C(=O)c2cccn2CC1C(=O)NC1CCN(Cc2ccccc2)CC1 (stereo not drawn) | -5%
CN(C)c1nc2c(c(=O)[nH]1)CCN(Cc1ccc(Br)cc1)CC2 | 2µM*
CC(NC(=O)c1cc(-c2ccc(F)cc2)cn1C)c1ccccn1 (stereo not drawn) | i
c1cc(CN2CCC(Oc3nccnc3N3CCOCC3)C2)ccn1 (stereo not drawn) | -25%
CCc1nc2ccc(C(=O)NCc3ccc(N(C)C)cc3)cc2nc1CC | 3.5µM*
SMILES | Pf Dd2 growth
COc1cccc(CN2Cc3nc(-c4cc(Cl)ccc4OC)ccc3OCC2=O)c1 | -20%[44.1 µM]
CCCNC(=O)N1CCC(c2nc(CCOCC3CCOCC3)no2)C1 (stereo not drawn) | 3%
CNC(=O)[C@@H]1C[C@H](Oc2cccnc2)CN1C(=O)CCCc1ccccc1 | 30%
CCN1CCN(CCNC(=O)c2ccc(N3CC4CC(C3)[C@H]3CCCC(=O)N3C4)nc2)CC1 (stereo partly drawn) | i
COc1ccc(-c2nc(C(C)C)nc3c2CCN(C(=O)c2ccccc2Cl)CC3)cc1 | 10µM*
Cc1cc(C(F)(F)F)nc(CCNC(=O)c2ccc3ncccc3c2)n1 | -15%
COc1ccc(CN2CCCC(CNC(=O)NC(C)C)C2)cc1O (stereo not drawn) | -22%
CC1=C(C(=O)Nc2cccnc2)C(c2ccc(Cl)cc2)n2nc(-c3ccccc3)nc2N1 (stereo not drawn) | i
COc1ccc(NC(=O)c2c(C)oc3ccn(Cc4cccc(F)c4)c(=O)c23)cc1F | -17%
COCCCNc1oc(-c2ccc(COc3ccccc3C)o2)nc1C#N | -27%
O=C1CCN(S(=O)(=O)c2ccccc2)CCCN(C2CCCCCC2)CCN1 | 10µM*
COCc1nncn1C1CCN(S(=O)(=O)c2ccc(Br)cc2)CC1 | -17%
O=C(Cn1ccn2nc(-c3ccccc3)c(CO)c2c1=O)N1CCN(c2ccccc2F)CC1 | -1%
COCCc1nncn1C1CCN(S(=O)(=O)c2ccc(C)c(F)c2)CC1 | i
O=C(NCc1ccco1)c1cccc2c1CCN2C(=O)Nc1ccc(F)cc1 | -2%
COc1ccc(CN2CCCC(c3nn(-c4ccc(OC)cc4)c(=O)[nH]3)C2)cc1 (stereo not drawn) | i
COCCCN(CCC(=O)NCc1ccc2c(c1)OCO2)C(=O)c1cc(C)oc1C | i
COc1ccc(CCNC(=O)CCCn2c(=O)c3ccccc3n(CC(=O)Nc3cccc(C)c3)c2=O)cc1OC | 10µM*
O=C(c1ccccc1)N1C[C@@H]2C[C@H](C1)c1ccc(-c3cncnc3)c(=O)n1C2 | -7%[44.1 µM]

Screening results from PubChem.
